Data reported in PubChem BioAssay (NCATS).
Inconclusive results are not listed. Entries that show only a call come without a potency. Activity calls are given as the source filed them. The call rests on the fitted dose curve.

test: Cytotoxicity counterscreen for inhibitors of SARS-CoV-2 cell entry (AID 1645845); conditions: cell viability (SARS-CoV-2 entry assay cells); series mostly up to 57.1 µM; further: nearly all actives have a fitted effect of over 50% in size
How it was run: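 Counterscreen run in the same HEK293-ACE2 line as the pseudotyped-particle entry assay, without particles. Viability after 48 h at 37 C was read as ATP luminescence, scaled between cell-containing and cell-free wells.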

| SMILES | Potency |
| --- | --- |
| COP(=O)(OC)C(O)C(Cl)(Cl)Cl (configuration not stated) | inactive |
| CC1COC2(c3ccccc3Cl)c3cc(Cl)ccc3NC(=O)CN12 (configuration not stated) | inactive |
| C=CCN1CC[C@]23CCCC[C@H]2[C@H]1Cc1ccc(O)cc13 | inactive |
| CNC(C)Cc1ccccc1OC (configuration not stated) | inactive |
| CC[C@H]1C[C@H]2[C@@H]3CCC4=CC(=O)CC[C@@H]4[C@H]3CC[C@]2(C)[C@H]1O | inactive |
| CCC(=O)O[C@H]1CC[C@H]2[C@@H]3CCC4=CC(=O)CC[C@]4(C)[C@H]3CC[C@]12C | inactive |
| CC(C)[N+](C)(CCC(C(N)=O)(c1ccccc1)c1ccccc1)C(C)C | inactive |
| C[C@@H]1CC[C@H]2[C@@H](C)C(=O)O[C@@H]3O[C@@]4(C)CC[C@@H]1[C@]32OO4 | inactive |
| CC(Cc1ccccc1)NCc1ccccc1Cl (configuration not stated) | inactive |
| C=CC[C@]1(O)CC[C@H]2[C@@H]3CCC4=CC(=O)CCC4=C3C=C[C@@]21C | inactive |
| C=CCOC(Cn1ccnc1)c1ccc(Cl)cc1Cl (configuration not stated) | inactive |
| CC[C@]1(O)CC[C@H]2[C@@H]3CCC4=CCCC[C@@H]4[C@H]3CC[C@@]21C | inactive |
